Screens: PubChem BioAssay, several laboratories
An excerpt weighted towards active compounds, which were near 2.4% of everything screened.
EP2 mod: EP2 receptor modulators, cAMP readout, primary screen, cell-based, HTRF cAMP, PGE2 stimulation. Prostaglandin E2 receptor EP2 subtype (Homo sapiens), P43116. induction, % at 25 µM. EP2-expressing cells, cAMP HTRF FRET, PGE2 co-stimulation. actives 0.83% (n = 260,000). AID 940, 2007;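 active means compounds whose cAMP rise, as percent of the full-agonist control response, exceeds 60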;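 further: rat C6 glioma line stably carrying human EP2 under a CMV promoter; the protocol text gives 20 µM as final concentration; 100% = response of wells given 1 µM PGE2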
Target sequence (P43116 whole entry, looked up): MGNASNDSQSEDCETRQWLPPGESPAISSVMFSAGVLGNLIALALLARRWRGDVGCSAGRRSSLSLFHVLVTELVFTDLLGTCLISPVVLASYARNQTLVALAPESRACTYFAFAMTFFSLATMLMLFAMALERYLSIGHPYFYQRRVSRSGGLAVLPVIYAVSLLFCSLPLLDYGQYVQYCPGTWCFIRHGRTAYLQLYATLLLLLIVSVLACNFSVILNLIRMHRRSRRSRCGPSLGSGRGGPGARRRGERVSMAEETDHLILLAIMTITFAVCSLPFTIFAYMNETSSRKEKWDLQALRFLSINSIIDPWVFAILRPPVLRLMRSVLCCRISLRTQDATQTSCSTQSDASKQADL
PGE2 EP2 inh: human EP2 receptor antagonists, primary screen, TR-FRET cAMP, C6 glioma cells; Prostaglandin E2 receptor EP2 subtype (Homo sapiens), P43116; C6 glioma cells expressing human EP2; cells stimulated with saturating PGE2; inhibition, % at 25 µM; actives 0.52% (n = 260,000);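 active means percent inhibition above 40 after rounding to a whole number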;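 further: rat C6 glioma host cells with rolipram phosphodiesterase inhibitor present; the protocol text gives 20 µM as final concentration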
INS promoter inh: inhibitors of insulin promoter-driven GFP, primary screen, imaging, TRM-6 cells (human fetal islet line), eGFP reporter, cell count | reporter expression induced with tamoxifen | inhibition, % at 2 µM | actives 0.9% (n = 130,000);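 active means inhibition above the mean plus 3 SD, with well images judged a real hit on visual review, cut at about 60% in these data, passing the limit was not always enough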
S1P3 antag: S1P3 receptor antagonists, primary screen, cell-based; inhibition, % at 4.98 µM; actives 0.27% (n = 170,000); CHO S1P3 NFAT-BLA reporter, FRET fluorescence, antagonist mode; AID 485, 2006;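 active means inhibition above the plate cutoff, the mean inhibition of test wells on that plate plus 3 SD, cut at about 28% in these data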;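 further: cells challenged with S1P at its EC80 of 0.8 µM; blue over green emission ratio from cleaved BLA substrate after 4 h stimulation; 0% = S1P-stimulated wells and 100% = unstimulated DMSO-only wells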
S1P4 antag: S1P4 receptor antagonists, primary screen, cell-based. Sphingosine 1-phosphate receptor 4 (Homo sapiens), O95977. S1P4-expressing cells, antagonist mode, reporter read-out. inhibition, % at 4.98 µM. actives 0.26% (n = 220,000); in the data active means inhibition above about 29%;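 further: 0% = wells stimulated with agonist and 100% = vehicle wells without agonist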
S1P4 ag: S1P4 receptor agonists, primary screen, cell-based. Sphingosine 1-phosphate receptor 4 (Homo sapiens), O95977. S1P4-expressing cell line, agonist reporter assay. activation, % at 4.98 µM. actives 0.35% (n = 220,000). AID 1509, 2009; in the data active means activation above about 11%;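 further: 0% = DMSO vehicle and 100% = reference agonist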
An asterisk follows results filed as active; ! = not active in a repeat.

COc1ccc(C(=O)O)cc1F was read as EP2 mod 16, PGE2 EP2 inh 27, INS promoter inh 79*, S1P3 antag -32, S1P4 antag 0 and S1P4 ag 1.
For O=C(CNCC1CCCO1)Nc1ccccc1N1CCCCCC1 (stereo unspecified) the results were EP2 mod 62*, PGE2 EP2 inh 4, INS promoter inh 3, S1P4 antag -7 and S1P4 ag 0.
`CC[C@@H](Cn1nc(-c2cccs2)ccc1=O)NC(=O)c1cnc(C)cn1` gave EP2 mod 32 and PGE2 EP2 inh 8.
`CCOC(=O)CC(=O)CSc1nc2c(C)c(C)ccc2cc1C` gave EP2 mod 66*!, PGE2 EP2 inh 8, INS promoter inh -30, S1P4 antag 8 and S1P4 ag 1.
For O=C(Cn1cnc2ccccc21)NC1(c2ccc(F)cc2)CCCC1 the results were EP2 mod -29.
For Cc1cc(NC(=O)CCC(=O)N(CC(=O)NC2CCCC2)Cc2ccc3c(c2)OCO3)no1 the results were EP2 mod 15, PGE2 EP2 inh 13, INS promoter inh -46, S1P3 antag -7, S1P4 antag -17 and S1P4 ag 0.
`CC(Sc1nc(-c2ccccc2)cc(C(F)(F)F)n1)C(=O)N1CCN(C)CC1` (stereo unspecified) gave EP2 mod -21 and PGE2 EP2 inh 11.
`Cc1cnc(NC(=O)c2cc3c(C)nn(-c4ccccc4)c3s2)s1` gave EP2 mod 4, PGE2 EP2 inh 3, INS promoter inh 26, S1P4 antag -18 and S1P4 ag 0.
`Cc1ccc(C(=O)c2c(C)oc3c2C(=O)C(=O)c2ccccc2-3)cc1` gave EP2 mod -48, PGE2 EP2 inh 55*, INS promoter inh -11, S1P4 antag 8 and S1P4 ag 0.
Cc1nc(CSc2nnc(C)s2)cs1 was read as EP2 mod 30, PGE2 EP2 inh 8, INS promoter inh 62*, S1P3 antag 0, S1P4 antag -11 and S1P4 ag 1.
CCCn1nnc(NC(=O)c2ccccc2OC)n1 was read as EP2 mod -10 and PGE2 EP2 inh 11.
For Cc1nnc(SCC(=O)O)n1-c1ccccc1 the results were EP2 mod 7 and PGE2 EP2 inh 9.
`COc1cc2nc(-c3ccc(Br)o3)oc(=O)c2cc1OC` gave EP2 mod 5, PGE2 EP2 inh 40*, INS promoter inh -138, S1P3 antag -17, S1P4 antag 6 and S1P4 ag 1.
`O=C(/C(=C/O)N=Nc1ccc(Cl)cc1)c1ccncc1` gave EP2 mod -15, PGE2 EP2 inh 11, INS promoter inh -7, S1P4 antag -7 and S1P4 ag -2.
For CSC1=NCCN1S(=O)(=O)c1ccc(F)cc1 the results were EP2 mod 17, PGE2 EP2 inh 11, INS promoter inh 0, S1P3 antag 12, S1P4 antag -13 and S1P4 ag 2.
Screening Cc1cc(C)n(-c2nc3c(c(=O)n(C)c(=O)n3C)n2CC(O)COc2ccccc2C)n1 (stereo unspecified) returned INS promoter inh 77*, S1P4 antag 3 and S1P4 ag -1.
`COCCNC(=O)Cc1ccc(Br)cc1` gave EP2 mod 14, PGE2 EP2 inh 15, S1P3 antag -10, S1P4 antag 6 and S1P4 ag -1.
CCC(=O)Nc1nc2c(Cl)c(Cl)ccc2s1 was read as EP2 mod -77 and PGE2 EP2 inh 67*.
O=C(Nc1ccc(-c2cn3ccccc3n2)cc1)c1cccs1 was read as EP2 mod -69, PGE2 EP2 inh 4, S1P3 antag -15, S1P4 antag 2 and S1P4 ag 1.
Screening COc1ccc([C@@H](Nc2ccccn2)c2cc(C(C)(C)C)cc(C(C)(C)C)c2O)cc1 returned EP2 mod 36 and PGE2 EP2 inh 46*.
Screening COc1ccccc1C(=O)NC1CCCCCCC1 returned EP2 mod 49, PGE2 EP2 inh 12, INS promoter inh -15, S1P4 antag -3 and S1P4 ag 0.
`O=C(CCc1nnc(Cc2ccc3c(c2)OCO3)o1)NCc1nc2ccccc2s1` gave EP2 mod 26, PGE2 EP2 inh 7, INS promoter inh 78*, S1P3 antag 4, S1P4 antag -8 and S1P4 ag 0.
For O=c1oc2ccccc2c2c1nnn2C1CCN(Cc2ccccc2)CC1 the results were EP2 mod -91 and PGE2 EP2 inh 74*.
COc1ccc(-c2nc3ccccc3[nH]2)cc1 was read as EP2 mod -36, PGE2 EP2 inh 8, INS promoter inh 94*, S1P4 antag -6 and S1P4 ag 0.
For O=[N+]([O-])c1cc2oc3c(c2c(C=NCc2ccccc2)c1O)CCCC3 the results were EP2 mod 22, PGE2 EP2 inh 48*, INS promoter inh 31, S1P3 antag 9, S1P4 antag -20 and S1P4 ag 0.
For O=C(Cn1nc(C(F)(F)F)c2c1CCCC2)Nc1cccc(Cl)c1Cl the results were EP2 mod 12 and PGE2 EP2 inh 8.
Screening CC(=O)Nc1ccccc1C=C1c2ccccc2-c2ccccc21 returned EP2 mod 17 and PGE2 EP2 inh 11.
For Oc1c(Cl)cc(CN(Cc2cc(Cl)c(O)c(Cl)c2)C2CCCCC2)cc1Cl the results were EP2 mod -13 and PGE2 EP2 inh 44*.
Screening Cc1ccc2oc(C)c(C(=O)c3ccccc3)c(=O)c2c1 returned EP2 mod -8 and PGE2 EP2 inh 24.
Screening Cc1ccc(C(=O)c2cc([N+](=O)[O-])ccc2N2CCCCC2)c(C)c1 returned EP2 mod 63*, PGE2 EP2 inh 6, INS promoter inh -148, S1P3 antag 20, S1P4 antag 23 and S1P4 ag -3.
Cc1ccc(/C=C/C(=O)NCc2ccccn2)o1 was read as EP2 mod -6, PGE2 EP2 inh 7, INS promoter inh 66*, S1P3 antag 1, S1P4 antag -12 and S1P4 ag 1.
`O=C(CSc1nc2c(c(C(F)(F)F)n1)CCCC2)Nc1ccc(F)cc1` gave EP2 mod -35 and PGE2 EP2 inh 12.
